High-throughput results (PubChem)
DT40 TDP1 CPT – DT40-hTDP1 cell growth loss with CPT | chicken DT40 Tdp1-/-;hTDP1 cells + 20 nM CPT, ATP luminescence, 48 h | Potency, µM (top dose mostly 46.2 µM), without a hit: at the top dose activity change, negative = growth inhibition, usual class: inhibitors | 420,000 tested, 12% active | AID 686979; also: potency is read from the fitted curve at half-maximal effect; nearly all actives have a fitted effect of over 55% in size
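Cell growth measured by CellTiter-Glo luminescence after a minimum 48 h, 37 C compound exposure with 20 nM CPT in Tdp1-knockout DT40 cells stably expressing hTDP1, seeded 400/well; qHTS titration format.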
HT1080-NT tox – kills 2HG-producing HT-1080-NT fibrosarcoma cells. HT-1080-NT fibrosarcoma viability, CellTiter-Glo ATP luminescence, 48 h. Potency, µM (series often up to 46.1 µM), for the others: at the highest dose activity, negative = less viability, usual class: cytotoxic. 360,000 tested, 1.6% active. AID 686970;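 also: NT is the 2HG producing partner of a matched IDH1 knockdown line; potency is read from the fitted curve at half-maximal effect; 0% = DMSO-treated cells and -100% = media-only wells without cells; nearly all actives have a fitted effect of over 55% in size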
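A 48-hour cytotoxicity screen used HT-1080-NT cells plated 2 hours before compound delivery. ATP-based CellTiter-Glo luminescence measured viability, normalized to DMSO and no-cell controls.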
12-LOX inh – blocks human arachidonate 12S-lipoxygenase. Potency, µM (series often up to 108 µM), for inactives: top-dose activity change, negative = inhibition, most hits filed as inhibitors. 580,000 tested, 1.1% active. AID 1671190. purified 12hLO, xylenol orange hydroperoxide absorbance. P18054; also: potency is read from the fitted curve at half-maximal effect
Target sequence (P18054 whole entry, looked up): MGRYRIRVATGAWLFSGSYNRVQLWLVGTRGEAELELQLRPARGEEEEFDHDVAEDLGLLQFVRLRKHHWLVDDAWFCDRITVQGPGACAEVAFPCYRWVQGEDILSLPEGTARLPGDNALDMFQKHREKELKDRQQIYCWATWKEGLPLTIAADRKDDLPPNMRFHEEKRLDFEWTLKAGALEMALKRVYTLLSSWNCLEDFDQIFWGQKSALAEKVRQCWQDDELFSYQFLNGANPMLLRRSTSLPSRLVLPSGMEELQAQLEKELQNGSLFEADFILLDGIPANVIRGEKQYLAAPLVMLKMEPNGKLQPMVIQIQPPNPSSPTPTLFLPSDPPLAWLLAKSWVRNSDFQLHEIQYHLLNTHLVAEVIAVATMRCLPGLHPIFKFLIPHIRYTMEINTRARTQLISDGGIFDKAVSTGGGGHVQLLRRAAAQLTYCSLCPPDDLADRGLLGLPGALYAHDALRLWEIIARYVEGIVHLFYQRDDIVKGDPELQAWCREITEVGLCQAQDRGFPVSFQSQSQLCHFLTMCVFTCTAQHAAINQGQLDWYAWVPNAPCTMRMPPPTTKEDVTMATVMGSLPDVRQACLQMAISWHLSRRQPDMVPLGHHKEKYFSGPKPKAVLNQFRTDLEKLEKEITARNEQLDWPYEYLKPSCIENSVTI
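Hydroperoxide product was detected by ferrous iron/xylenol orange as the 573 to 405 nm absorbance ratio. Arachidonic acid at 40 uM (final) was turned over for 30 min at room temperature by 150 nM human 12hLO, pH 7.0 Hepes buffer, after 15 min compound preincubation.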
TDP1 cell noCPT – qHTS for Inhibitors of human tyrosyl-DNA phosphodiesterase 1 (TDP1): qHTS in cells in absence of CPT | DT40 Tdp1-/- hTDP1 cells, no CPT, ATP luminescence, 48 h | Potency, µM (series often up to 46.2 µM), without a hit: at the top dose activity change, negative = growth inhibition, usual class: inhibitors | 420,000 tested, 15% active; also: potency is read from the fitted curve at half-maximal effect; nearly all actives have a fitted effect of over 55% in size
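No-CPT arm: Tdp1-/-;hTDP1 DT40 cells (400/well) plus compounds, incubated ≥48 hr at 37 °C. Readout CellTiter-Glo luminescence.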
IL-1B inflam inh – inflammasome signaling inhibition, IL-1 beta readout; AID 743279; 360,000 tested, 4.7% active; activity change, % at 57.5 µM; THP-1 LPS/ATP IL-1B secretion, AlphaLISA, 16 h; hits give low values; in the data active = activity change below about -50%; inconclusive = mostly about -30% to -49%
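Secreted IL-1B measured by AlphaLISA bead assay after 16 h compound exposure of THP-1 cells; compounds (final up to 57.5 uM) added 1 h before LPS (250 ng/mL) and ATP (1.25 mM) stimulation; lower signal means less secretion.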
HT1080 IDH1KD tx – toxicity to HT-1080 IDH1 knockdown cells (counter line) | HT-1080 IDH1 knockdown viability, ATP luminescence, 48 h | Potency, µM (doses to about 46.1 µM), for the others: at the top dose activity, negative = toxicity, actives largely listed as cytotoxic | 360,000 tested, 2% active | AID 686971;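 also: potency is read from the fitted curve at half-maximal effect; 0% = DMSO wells and -100% = cell-free medium wells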
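Viability of IDH1-knockdown HT-1080 fibrosarcoma cells was assessed by CellTiter-Glo after 48 h at 37 °C with titrated compound; concentration-effect curves were classified by fit quality and response size.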
* hit, by the source's call; ? = inconclusive; nt = no result given; ! = a repeat was not active; [ ] = dose if it differs, or a comment. This excerpt belongs to a sample that is enriched for hits. Unless noted, calls follow the shape of the dose curve; as a rule, active = well fitted curve in the direction sought with a large enough effect; inconclusive = small, poorly fitted or top-dose-only effect, or another doubt; inactive = no such curve, though single readings can be large; an effect the other way counts as inactive or inconclusive. Unless noted, % is scaled to controls: 0 for no effect and ±100 for the full control effect.

SMILES | DT40 TDP1 CPT | HT1080-NT tox | 12-LOX inh | TDP1 cell noCPT | IL-1B inflam inh | HT1080 IDH1KD tx
O=C(NCc1ccccn1)C(=O)NCC1OCCN1S(=O)(=O)c1ccc(F)cc1 (configuration not stated) | -5.6% | 18.7% | -2.4% | 19.7% | 8.9 | 10.9%
O=C(Nc1ccc2oc(-c3ccccc3)nc2c1)c1ccc(F)cc1 | nt | nt | 11.0% | nt | nt | nt
CCN(CC)S(=O)(=O)c1cccc(-n2c(O)c(C=Nc3ccccc3C(=O)O)c3ccccc3c2=O)c1 | 4.11µM* | ? | -27.7% | 2.06µM* | 8.4 | ?
CCc1cccc(NC(=O)C2CCCN(c3ncnc4c3nc3n4CCCCC3)C2)c1 (configuration not stated) | ? | -5.0% | -7.6% | ? | -54.4* | ?
O=C(O)c1ccc(C2NCC(c3ccccc3Cl)c3c2[nH]c2ccccc32)cc1 (configuration not stated) | 4.1% | -22.9% | -10.9% | 15.9% | 30.6 | -18.8%
O=[N+]([O-])c1ccc(CSC2=NCCS2)cc1 | 6.1% | 7.5% | ? | 1.7% | -3.5 | 4.1%
CCCOc1ccc(/C=N/Nc2ccccn2)cc1OC | -22.1% | -13.7% | -12.0% | -28.3% | -3.5 | -13.9%
CCN(CC)S(=O)(=O)c1cccc(C(=O)N/N=C(\C)c2ccc(O)cc2O)c1 | 4.61µM* | ? | -3.6% | 6.51µM* | 92.6 | 1.46µM*
Cc1ccc(OCc2cc(C(=O)NCc3cn4ccccc4n3)no2)cc1C | -22.6% | 12.3% | -0.3% | 14.8% | -9.4 | -0.6%
Cn1nc([N+](=O)[O-])nc1S(C)(=O)=O | 4.61µM* | 16.4µM* | -2.9% | 4.61µM* | -100.9* | 16.4µM*
CC(C)Cc1nc(CN(C)C(=O)C2CCOc3ccccc3C2)no1 (configuration not stated) | nt | nt | 0.3% | nt | nt | nt
CCOC(=O)[C@H]1[C@H]2COc3ccc(Cl)cc3[C@@H]2N2C(=O)CN(Cc3ccc(Cl)cc3)C(=O)[C@@]12C | ? | 0.8% | 3.4% | 16.4µM* | -17.8 | -20.8%
c1ccc(C2=NNC(c3ccco3)=Nc3ccccc32)cc1 | -16.6% | -1.0% | 13.1% | ? | 0.0 | 2.0%
O=C(c1ccccc1F)N1CCN(Cc2ccc3c(c2)OCO3)CC1 | 10.9% | 1.4% | ? | -24.7% | -66.9* | -16.6%
CCCc1ccc(C2C3=C(CC(C)(C)CC3=O)NC3=C2C(=O)c2ccccc23)cc1 (configuration not stated) | 20.6µM* | ? | 25.1µM*! | 16.4µM* | ? | ?
CC(O)(c1cccnc1)c1nc(-c2ccc3c(c2)OCO3)cs1 (configuration not stated) | 16.4µM* | 4.2% | -12.5% | ? | 22.0 | -19.3%
CCCCC(CC)CNC(=O)CCCn1c(=O)[nH]c2ccsc2c1=O (configuration not stated) | 14.6µM* | nt | -22.2% | ? | nt | nt
O=C(CSc1nc2c([nH]c3ccccc32)c(=O)n1-c1ccc(F)cc1)NC1CCCCC1 | 14.6µM* | nt | -3.1% | ? | nt | nt
CC(=O)[C@@H]1[C@H]2[C@H](C(=O)[C@H]3OC[C@@H]2O3)[C@H]2C=Cc3ccccc3N21 | ? | nt | nt | 21.1µM* | nt | nt
CCCC(=O)N1CCN(c2ccc(NC(=O)C(C)(C)C)cc2)CC1 | 13.2% | 11.3% | -1.6% | -12.0% | 8.3 | 9.9%
CCC(C)CCN1C(Nc2ccccc2)=NC[C@@H]1Cc1ccccc1 (some centres not stated) | 20.6µM* | ? | 1.3% | 16.4µM* | ? | -16.8%
O=C(O)Cc1ccc(Cl)nc1 | nt | nt | 0.0% | nt | nt | nt
